Measurements reported in the supplement of paper PMC10981050.
Where “and” joins values, the source holds several entries; their conditions need not be identical. Equal entries are not always repeated. Structures can show the parent of a compound that is named as a salt.

Legend:
Experiment in all cases: cell viability relative to vehicle control; higher = less cytotoxic
Conditions in all cases: 10 µM
K562 = system: K562
Method in brief: (§1)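 CRISPR-edited mutant clones and isogenic wild-type clones from four leukaemia lines were screened against Selleck bioactive, kinase and epigenetic probe libraries, with identity-inconsistent compounds excluded. Each compound was acoustically dispensed at a single 10 µM dose into 384-well plates holding 2000 cells in 50 µL medium per well. After 48 h the supernatant was removed and CellTiter-Glo luminescence was read. Viability was expressed as percent of the on-plate vehicle control and analysed in Genedata Screener.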

MARIMO = system: MARIMO
Method in brief: as §1

MOLM14 = system: MOLM14
Method in brief: as §1

OCI-AML2 = system: OCI-AML2
Method in brief: as §1

| SMILES | cell viability (K562; SRSF2 genotype: SRSF2 P95H/wt) | cell viability (K562; SRSF2 genotype: SRSF2 wt/wt) [%] | cell viability (MARIMO; SRSF2 genotype: SRSF2 P95H/wt) [%] | cell viability (MARIMO; SRSF2 genotype: SRSF2 wt/wt) [%] | cell viability (MOLM14; SRSF2 genotype: SRSF2 P95H/wt) [%] | cell viability (MOLM14; SRSF2 genotype: SRSF2 wt/wt) [%] | cell viability (OCI-AML2; SRSF2 genotype: P95H/wt) [%] | cell viability (OCI-AML2; SRSF2 genotype: wt/wt) [%] |
| --- | --- | --- | --- | --- | --- | --- | --- | --- |
| CCOC(=O)C1=C(C)NC(=S)NC1c1cccc(O)c1 (stereo not given) [Monastrol] | 106% and 97.8% | 103 | 103 | 99.4 | 105 | 103 | 101 | 102 |
| N#C[C@@H]1CCCN1C(=O)CNC12CC3CC(CC(O)(C3)C1)C2 [Vildagliptin (LAF-237)] | 87.8% and 87.2% | 84.8 | 81.8 | 88.6 | 83.9 | 89 | 88.8 | 87.7 |
| OC[C@H]1O[C@H](O[C@H]2[C@H](O)[C@@H](O)C(O)O[C@@H]2CO)[C@H](O)[C@@H](O)[C@@H]1O (mixture of isomers) [Maltose] | 96.1% and 91.6% | 99.6 | 102 | 102 | 98.9 | 98.9 | 96.6 | 104 |
| COc1cc2c(cc1OC)[C@@H]1Cc3ccc(OC)c(OC)c3CN1CC2 [Tetrahydropalmatine hydrochloride] | 89.6% and 96.5% | 95.6 | 91.4 | 93.7 | 93.4 | 101 | 103 | 83.9 |
| CN(C)CCOc1ccc(-c2nc(-c3ccncc3)c(-c3ccc4c(c3)CC/C4=N\O)[nH]2)cc1 | 1.3% and 2.07% | 0.83 | 11.5 | 4.32 | 30.2 | 49.3 | 6.47 | 15.8 |
| C[C@H]1CNCCCN1S(=O)(=O)c1cccc2cncc(F)c12 [Ripasudil (K-115)] | 104% and 103% | 108 | 101 | 106 | 74.7 | 101 | 76.7 | 82.9 |
| O=c1oc2c(O)c(O)cc3c(=O)oc4c(O)c(O)cc1c4c23 [Ellagic acid] | 92.7% and 105% | 93.7 | 96.3 | 105 | 106 | 103 | 101 | 101 |
| CN1CCN(Cc2ccc(NC(=O)Nc3ccc(Oc4ccnc(N)n4)cc3)cc2C(F)(F)F)CC1 | 31.7% and 37.7% | 22.2 | 6.8 | 2.68 | 1.79 | 0.67 | 1.64 | 10.3 |
| CCOc1cn(-c2ccc(F)cc2C)nc1C(=O)Nc1ccc(Oc2ccnc3cc(OC)c(OC)cc23)c(F)c1 | 23.1% and 45.6% | 25.2 | 89.3 | 90.4 | 24.9 | 19.6 | 48.1 | 52.9 |
| CC(C)CCNC(=O)[C@H](CC(C)C)NC(=O)[C@H]1O[C@@H]1C(=O)O [Loxistatin Acid (E-64C)] | 107% and 106% | 100 | 102 | 104 | 101 | 104 | 106 | 105 |
| Cc1cc(C)cc(NC(=O)Cc2ccc(OC(C)(C)C(=O)O)cc2)c1 [Efaproxiral sodium] | 102% and 99.1% | 99.9 | 109 | 119 | 110 | 103 | 106 | 116 |
| O=C(O)CCc1ccc(NCc2cccc(Oc3ccccc3)c2)cc1 | 94.2% and 89.7% | 111 | 82.4 | 93.1 | 94.2 | 95.7 | 91 | 92.7 |
| CCN(CC)CC(=O)Nc1c(C)cccc1C [Lidocaine (Alphacaine)] | 113% and 102% | 111 | 106 | 108 | 103 | 105 | 101 | 106 |
| Cc1nc(Nc2ccc(F)cc2)nc(N2CCc3ccccc3C2C)c1C (stereo not given) [Revaprazan Hydrochloride] | 66.5% and 73.7% | 68.7 | 67.6 | 56.4 | 63.3 | 72.5 | 75 | 67.2 |
| O=C(O)CC1CC(c2ccccc2)=NO1 (stereo not given) | 108% and 104% | 103 | 97 | 110 | 97.4 | 99.7 | 89.5 | 95.5 |
| NNC(=O)c1ccncc1.Nc1ccc(C(=O)O)c(O)c1 [pasiniazid] | 109% and 113% | 114 | 106 | 106 | 101 | 108 | 119 | 93.9 |
| CNS(=O)(=O)CCc1ccc2[nH]cc(C3CCN(C)CC3)c2c1 [Naratriptan HCl] | 104% and 100% | 104 | 97.3 | 110 | 107 | 104 | 102 | 113 |
| CO/N=C(\C(=O)N[C@@H]1C(=O)N2C(C(=O)[O-])=C(C[n+]3ccn4ncccc43)CS[C@H]12)c1nsc(N)n1 [Cefozopran hydrochloride] | 108% and 99.3% | 101 | 100 | 114 | 99.4 | 106 | 95.2 | 95.9 |

| SMILES | cell viability (K562; SRSF2 genotype: SRSF2 P95H/wt) | cell viability (K562; SRSF2 genotype: SRSF2 wt/wt) [%] | cell viability (MARIMO; SRSF2 genotype: SRSF2 P95H/wt) [%] | cell viability (MARIMO; SRSF2 genotype: SRSF2 wt/wt) [%] | cell viability (MOLM14; SRSF2 genotype: SRSF2 P95H/wt) [%] | cell viability (MOLM14; SRSF2 genotype: SRSF2 wt/wt) [%] | cell viability (OCI-AML2; SRSF2 genotype: P95H/wt) [%] | cell viability (OCI-AML2; SRSF2 genotype: wt/wt) [%] |
| --- | --- | --- | --- | --- | --- | --- | --- | --- |
| CC(=NNC(=S)N1CCC1)c1ccccn1 | 20.3% and 23% | 23.7 | 7.26 | 11.4 | 1.22 | 0.64 | 11 | 9.98 |
| C=C(C)[C@@H]1CC[C@]2(C(=O)O[C@@H]3O[C@H](CO[C@@H]4O[C@H](CO)[C@@H](O[C@@H]5O[C@@H](C)[C@H](O)[C@@H](O)[C@H]5O)[C@H](O)[C@H]4O)[C@@H](O)[C@H](O)[C@H]3O)CC[C@]3(C)[C@H](CC[C@@H]4[C@@]5(C)CC[C@H](O[C@@H]6OC[C@H](O)[C@H](O)[C@H]6O[C@@H]6O[C@@H](C)[C@H](O)[C@@H](O)[C@H]6O)[C@@](C)(CO)[C@@H]5CC[C@]43C)[C@@H]12 [Anemoside B4] | 93.9% and 103% | 92 | 96.1 | 110 | 96.9 | 97.4 | 93.2 | 105 |
| COC(=O)C1(C)CCC2(C(=O)O)CCC3(C)C(=CCC4C5(C)CC(O)C(O)C(C)(CO)C5CCC43C)C2C1 (stereo not given) [Phytolaccagenin] | 108% | 113 | 111 | 103 | 111 | 111 | 105 | 98.5 |
| COc1ccccc1OCC(O)CN1CCN(CC(=O)Nc2c(C)cccc2C)CC1 (stereo not given) [Ranolazine dihydrochloride] | 92.7% and 97.6% | 101 | 96.7 | 103 | 98.8 | 100 | 102 | 111 |
| O=NN(CCCl)C(=O)NC1CCCCC1 [Lomustine (CeeNU)] | 95% and 113% | 111 | 100 | 99.9 | 84 | 97.9 | 97.2 | 105 |
| NC(=O)c1ncn([C@@H]2O[C@H](CO)[C@@H](O)[C@H]2O)n1 [Ribavirin (Copegus)] | 100% and 95.1% | 90.2 | 87.2 | 97.3 | 56.2 | 24 | 99.6 | 92.5 |
| Cc1ccccc1C(OCCN(C)C)c1ccccc1 (stereo not given) [Orphenadrine citrate (Norflex)] | 96.7% and 92% | 91.3 | 79.7 | 97.3 | 93.3 | 98.1 | 83.2 | 95 |
| N#Cc1ccc(Oc2ccc3c(c2)COB3O)cc1 [Crisaborole (AN2728)] | 93.3% and 84% | 90.8 | 73.8 | 72.9 | 68.2 | 77.7 | 90 | 79.3 |
| CO/N=C(\C(=O)N[C@@H]1C(=O)N2C(C(=O)O)=C(CSC(=O)c3ccco3)CS[C@H]12)c1csc(N)n1 [Ceftiofur hydrochloride] | 98.4% and 82.1% | 83.7 | 89.1 | 93.9 | 91.5 | 93.5 | 93.4 | 95.4 |
| CCc1cccc(CC)c1NC(=O)N1Cc2[nH]nc(NC(=O)c3ccc(N4CCN(C)CC4)cc3)c2C1 | 29.9% and 41.4% | 25.5 | 69.2 | 70.3 | 19.8 | 13.4 | 12.8 | 23.3 |
| O=C(O)Cc1ccccc1Nc1c(Cl)cccc1Cl [Diclofenac Diethylamine] | 102% and 108% | 95.4 | 105 | 101 | 106 | 102 | 105 | 103 |
| NC(=O)[C@@H](CCC(F)(F)F)N(Cc1ccc(-c2ncon2)cc1F)S(=O)(=O)c1ccc(Cl)cc1 | 92.5% and 98.1% | 93.9 | 84.8 | 96.6 | 88.2 | 97.9 | 106 | 104 |
| C1N2CN3CN1CN(C2)C3 [Methenamine (Mandelamine)] | 104% and 102% | 99.1 | 103 | 108 | 107 | 105 | 99 | 112 |
| CO[C@@H](C)Cn1c(=O)n(C)c2cnc3ccc(-c4cncc(C(C)(C)O)c4)cc3c21 | 34.4% and 40.7% | 35 | 38.5 | 35.8 | 18.6 | 19.2 | 5.3 | 13.6 |
| CC1(C)C=Cc2cc(-c3coc4cc(O)ccc4c3=O)ccc2O1 [Corylin] | 78.5% and 85.9% | 85.4 | 70.9 | 69.7 | 97 | 97.4 | 56.4 | 60.8 |
| CN1CCC[C@@H]1CCO[C@](C)(c1ccccc1)c1ccc(Cl)cc1 [Clemastine Fumarate] | 83.6% and 82.3% | 81.6 | 74.2 | 77.3 | 71.3 | 78.4 | 81.7 | 78.8 |
| COc1ccc(Cl)c(Nc2nc3ccccc3nc2NS(=O)(=O)c2cccc(NC(=O)C(C)(C)N)c2)c1 [Pilaralisib (XL147)] | 87.3% and 96.2% | 84 | 68.6 | 66 | 59.3 | 55 | 52.3 | 54.6 |
